Laboratory results reported in PubChem BioAssay (NCATS).
Several values for one entry are separate records, joined by “and”; a condition that tells them apart may be missing. Identical values can stand only once. Inconclusive results are not listed. Activity calls are given as the source filed them. Unless noted, the call rests on the fitted dose curve; in most records, active means well fitted curve in the direction sought with a large enough effect; inconclusive means small, poorly fitted or top-dose-only effect, or another doubt; inactive means no such curve, though single readings can be large; an effect the other way counts as inactive or inconclusive.

Key:
[1] = Cell Viability - BJ (AID 421; calls by dose curve;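 further: potency means the concentration at half of the fitted maximal effect; cells exposed to compound for 40 hours at 37 °C before readout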); settings: BJ fibroblast viability, qHTS
Summary of the method: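 Cytotoxicity as drop in intracellular ATP (CellTiter-Glo, 20 min RT) after 40 hr compound exposure of BJ fibroblasts at 37 °C. Titrations scaled between DMSO and 100 uM tamoxifen, Hill-fitted for AC50.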

[2] = Cell Viability - Jurkat (AID 426;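 active means dose-dependent loss of cell ATP signal giving a full or clear fitted curve, ranked by lower potency value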;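 further: potency means the concentration at half of the fitted maximal effect; cells exposed to compound for 40 hours at 37 °C before ATP read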); settings: qHTS
Summary of the method: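 Cells of the human T-cell leukemia line Jurkat (E6-1) are seeded at 5000 per well, treated with compound across a concentration range for 40 hours at 37 °C, then lysed with CellTiter-Glo; luminescence reports ATP.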

[3] = Cell Viability - Hek293 (AID 427;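 active means compounds whose dose-response curve shows a full or clear partial loss of cell viability, called from curve shape rather than a numeric limit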;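 further: potency means the concentration at half of the fitted maximal effect; cells exposed to compound for 40 hours at 37 °C before reading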); settings: qHTS
Summary of the method: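 Luminescent ATP content (CellTiter-Glo, 20 min at room temperature) was measured after a 40 hr, 37 °C compound exposure of HEK293 cells. AC50 values came from Hill-equation fits of qHTS concentration-response data normalized to DMSO and 100 uM tamoxifen.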

[4] = Cell Viability - HepG2 (AID 433; calls by dose curve;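 further: potency means the concentration at half of the fitted maximal effect; potency for ATP loss meaning cytotoxicity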); settings: qHTS
Summary of the method: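 Cytotoxicity read as ATP loss (CellTiter-Glo luminescence) after 40 hr compound exposure of HepG2, 1500 cells/well, 37 °C. AC50 by Hill equation; 0% set by DMSO, 100% inhibition by 100 uM tamoxifen.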

[5] = Cell Viability - SK-N-SH (AID 435; calls by dose curve; further: potency means the concentration at half of the fitted maximal effect); settings: SK-N-SH neuroblastoma cell viability qHTS
Summary of the method: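 qHTS cytotoxicity: CellTiter-Glo ATP luminescence after 40 h compound exposure of human neuroblastoma SK-N-SH cells at 37 °C. AC50 derived by Hill-equation fitting, with DMSO as basal and 100 uM tamoxifen as full inhibition.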

[6] = Cell Viability - Renal Proximal Tubule (AID 545); settings: renal proximal tubule cells viability; series mostly up to 91.7 µM;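 further: 0% = DMSO only and -100% = 100 µM tamoxifen; nearly all actives have a fitted effect of over 40% in size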
Summary of the method: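 Viability taken as intracellular ATP (CellTiter-Glo luminescence) after 40 hr, 37 °C compound treatment of primary proximal tubule cells from rat kidney, 1000 cells/well; Hill-equation fits of qHTS concentration-response data gave AC50.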

[7] = Cellular Toxicity (caspase-3) MRC-5 (AID 659); settings: MRC-5 cells, luminescence, normalized: DMSO 0%, 10 µM staurosporine 100%; series mostly up to 91.7 µM
Summary of the method: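 Apoptosis readout in MRC-5 cells: luciferase light generated after caspase 3/7 cleaves a peptide-aminoluciferin substrate, measured post 16 hr compound incubation at 37 °C.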

[8] = Cellular Toxicity (caspase-3) N2a (AID 665); settings: N2a cells, luminescence, normalized: DMSO 0%, 10 µM staurosporine 100%; series mostly up to 92.2 µM;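 further: compound exposure lasted 16 h at 37 °C before readout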
Summary of the method: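 Caspase-3/7 activation, measured as increased luminescence from aminoluciferin release, is quantified in mouse N2a cells exposed to compounds for 16 h. Values are normalized to DMSO and 10 uM staurosporine, with AC50 derived by Hill modelling.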

[9] = Cellular Toxicity (caspase-3) Renal Proximal Tubule (AID 667); settings: renal proximal tubule cells; series mostly up to 91.7 µM;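 further: cells exposed to compound for 16 hours at 37 °C before detection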
Summary of the method: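 Caspase 3/7 activation measured by luminescent aminoluciferin release in primary rat proximal tubule cells after 16 hr compound exposure at 37 °C. AC50 from Hill-fitted concentration-response, scaled between DMSO and 10 uM staurosporine.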

[10] = MultiTox-Fluor Cytotoxicity Assay - LYMP1-002 - Live Cells (AID 955); settings: LYMP1-002 lymphoblastoid live-cell protease fluorescence viability; series mostly up to 46.1 µM; further: on the % scale 0 is the no-effect control and ±100 the full control effect
Summary of the method: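 Cells were seeded at 2500 per well and incubated 5 hr. Compounds were then added for 16 hr at 37 C, followed by MultiTox-Fluor reagent for 60 min at room temperature and fluorescence reading of viable-cell protease signal.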

[11] = MultiTox-Fluor Cytotoxicity Assay - LYMP1-003 - Live Cells (AID 962); settings: LYMP1-003 lymphoblastoid cells, MultiTox-Fluor live-cell protease fluorescence; series mostly up to 92.2 µM;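 further: 0% = DMSO only and full loss = 92 µM tetraoctylammonium bromide; cytotoxic hits lower the live-cell protease signal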
Summary of the method: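 Acute cytotoxicity is scored as a drop in live-cell protease activity in human lymphoblastoid LYMP1-003 cells after 16 hr compound exposure at 37 C. AC50 values come from Hill-equation modelling of concentration-response data.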

[12] = Cell Viability - LYMP1-003 - Assay at 24 hr (AID 963); settings: LYMP1-003 lymphoblastoid cell viability; series mostly up to 92.2 µM;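 further: plate controls were DMSO only for no effect and tetraoctylammonium bromide positive control for full effect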
Summary of the method: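 Cytotoxicity is scored as a concentration-dependent fall in ATP-linked luciferase signal in human lymphoblastoid LYMP1-003 cells treated 24 hr at 37 C in complete culture medium.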

[13] = Cell Viability - LYMP2-021 (AID 974); settings: LYMP2-021 lymphoblastoid cells viability; series mostly up to 92.2 µM;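 further: compound exposure lasts 24 hours at 37 °C; on the % scale 0 is the no-effect control and ±100 the full control effect; nearly all actives have a fitted effect of over 55% in size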
Summary of the method: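 Loss of cellular ATP, measured with a luciferase-based CellTiter-Glo readout, serves as the toxicity signal in human lymphoblastoid cells treated for 24 hours at 37 C. Potency is reported as AC50 from a standard Hill model.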

[14] = Cell Viability - LYMP2-007 (AID 979); settings: LYMP2-007 lymphoblastoid cell viability; series mostly up to 92.2 µM;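 further: cells exposed to compound for 24 h before reading; 0% = DMSO only and the negative end = 92 µM tetraoctylammonium bromide; nearly all actives have a fitted effect of over 60% in size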
Summary of the method: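 Cells are seeded at 2500 per well and rested 5 hr. Compounds are then added over a concentration series for 24 hr at 37 C. CellTiter-Glo is added for 30 min at room temperature before luminescence reading.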

[15] = Cell Viability - LYMP2-016 (AID 984); settings: LYMP2-016 lymphoblastoid cell viability, qHTS; series mostly up to 92.2 µM;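 further: cells exposed to compound for 24 hours at 37 °C; on the % scale 0 is the no-effect control and ±100 the full control effect; nearly all actives have a fitted effect of over 55% in size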
Summary of the method: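 Cytotoxicity was scored by luminescent ATP content (CellTiter-Glo) after 24 h compound exposure at 37 C of a human lymphoblastoid line at 2500 cells/well. Concentration-response data were fitted to the Hill equation for AC50.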

[16] = Cell Viability - LYMP2-018 (AID 985); settings: LYMP2-018 lymphoblastoid cells, viability (qHTS); series mostly up to 92.2 µM;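 further: compound exposure lasted 24 hr at 37 °C; plate controls were DMSO only for no effect and tetraoctylammonium bromide at 92 µM for full effect; nearly all actives have a fitted effect of over 50% in size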
Summary of the method: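 Seed 2500 lymphoblastoid cells per well, incubate 5 hr at 37 C, add compound and incubate 24 hr at 37 C, add CellTiter-Glo, wait 30 min at room temperature, then read luminescence.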

[17] = Cell Viability - LYMP2-020 (AID 986); settings: series mostly up to 92.2 µM;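 further: plate controls were DMSO only for no effect and tetraoctylammonium bromide at 92 µM for full effect; nearly all actives have a fitted effect of over 55% in size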
Summary of the method: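 Seed 2500 cells per well and incubate 5 hr at 37 C. Add compounds at a concentration series and incubate 24 hr at 37 C. Add CellTiter-Glo, wait 30 min at RT, read luminescence, and fit a Hill curve for AC50.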

[18] = qHTS Assay for Identification of Small Molecule Inducers of Hypoxia Response (AID 2120; active means well fitted curve in the direction sought with a large enough effect in the signal ratio, with a control signal flat, not every such curve was filed as active; the % refers to the signal ratio; further: 0% is about no effect); settings: hypoxia response reporter cells, beta-lactamase ratio readout; series mostly up to 104 µM
Summary of the method: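 Cell-based qHTS for reporter induction: hypoxia response element controlled beta-lactamase in ME-180 cells. Compounds incubated 17 h at 37 degrees C; activity from blue/green (460/530 nm) ratio, inducers ranked by AC50.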

[19] = qHTS assay for small molecule agonists of the antioxidant response element (ARE) signaling pathway measured by Nrf2-dependant transcriptional activity - cell viability counter screen (AID 720653; active means well fitted curve in the direction sought with a large enough effect in the repeat runs; an effect the other way counts as inactive or inconclusive; further: on the % scale 0 is the no-effect control and ±100 the full control effect); settings: ARE-bla HepG2 viability, CellTiter-Glo ATP luminescence, 16 h; stronger effect = lower value
Summary of the method: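 ARE-bla HepG2 cells (2,000/well) rested 5 hrs at 37C/5% CO2, then exposed to compounds in DMSO for 16 hrs. Viability was read in the same wells as intracellular ATP by luminescence, 30 min at room temperature after reagent addition.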

[20] = qHTS assay for cell viability of HEK293 cells (AID 743288); settings: ATP luminescence (CellTiter-Glo), 18 h, stronger effect = lower value; further: on the % scale 0 is the no-effect control and ±100 the full control effect; nearly all actives have a fitted effect of over 50% in size
Summary of the method: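 Readout is luciferase-coupled ATP content (CellTiter-Glo luminescence, 30 min room temperature) as a measure of metabolically competent cells. Parental HEK293 cells were plated 5 h or more before compound addition, then treated 18 h at 37 C.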

N#CCCCCC#N
inactive: Potency [1] > 92 µM | Potency [2] > 92 µM | Potency [3] > 92 µM | Potency [4] > 92 µM | Potency [5] > 92 µM | outcome [6] | outcome [7] | outcome [8] | outcome [9] | outcome [10] | outcome [11] | outcome [12] | Potency [13] | Potency [14] | Potency [15] | Potency [16] | Potency [17] | Potency [18] | max response [19] 5.3% | max response [20] -18.9%

ClCC(Cl)Cl
inactive: Potency [1] > 92 µM | Potency [2] > 92 µM | Potency [3] > 92 µM | Potency [4] > 92 µM | Potency [5] > 92 µM | outcome [6] | outcome [7] | outcome [8] | outcome [9] | outcome [10] | outcome [11] | outcome [12] | Potency [13] | Potency [14] | Potency [15] | Potency [16] | Potency [17] | Potency [18] | max response [19] -5.62% | max response [20] -18.4%

CC(Cl)(Cl)Cl
inactive: Potency [1] > 92 µM | Potency [2] > 92 µM | Potency [3] > 92 µM | Potency [4] > 92 µM | Potency [5] > 92 µM | outcome [6] | outcome [7] | outcome [8] | outcome [9] | outcome [10] | outcome [11] | outcome [12] | Potency [13] | Potency [14] | Potency [15] | Potency [16] | Potency [17] | Potency [18] | max response [19] 0.834% and -5.56% | max response [20] 6.17% and -1.09%

ClCCOCOCCCl
inactive: Potency [1] > 92 µM | Potency [2] > 92 µM | Potency [3] > 92 µM | Potency [4] > 92 µM | Potency [5] > 92 µM | outcome [6] | outcome [7] | outcome [8] | outcome [9] | outcome [10] | outcome [11] | outcome [12] | Potency [13] | Potency [14] | Potency [15] | Potency [16] | Potency [17] | Potency [18] | max response [19] -12.6% | max response [20] -1.26%

CSSC
inactive: Potency [1] > 92 µM | Potency [2] > 92 µM | Potency [3] > 92 µM | Potency [4] > 92 µM | Potency [5] > 92 µM | outcome [6] | outcome [7] | outcome [8] | outcome [9] | outcome [10] | outcome [11] | outcome [12] | Potency [13] | Potency [14] | Potency [15] | Potency [16] | Potency [17] | Potency [18] | max response [19] 1.42% | max response [20] -1.5%

CC(C)[C@]12CC(=O)[C@H](C)[C@H]1C2
inactive: Potency [1] > 92 µM | Potency [2] > 92 µM | Potency [3] > 92 µM | Potency [4] > 92 µM | Potency [5] > 92 µM | outcome [6] | outcome [7] | outcome [8] | outcome [9] | outcome [10] | outcome [11] | outcome [12] | Potency [13] | Potency [14] | Potency [15] | Potency [16] | Potency [17] | Potency [18] | max response [19] -4.23% and -2.13% | max response [20] 18.6% and -3.71%

Cc1cc(-c2ccc(N)c(C)c2)ccc1N
inactive: Potency [1] > 92 µM | Potency [2] > 92 µM | Potency [3] > 92 µM | Potency [4] > 92 µM | Potency [5] > 92 µM | outcome [6] | outcome [7] | outcome [8] | outcome [9] | outcome [10] | outcome [11] | outcome [12] | Potency [13] | Potency [14] | Potency [15] | Potency [16] | Potency [17] | Potency [18] | max response [19] -1.36% and 7.56% and 13.5% | max response [20] -3.44% and 7.54% and -3.02%
